The target in one experiment is T1, Aspartate--tRNA(Asp/Asn) ligase (Mycobacterium tuberculosis (strain ATCC 25618 / H37Rv)) (UniProt P9WFW3). Note: in the data most compounds retested in dose-response had high values.
T1 sequence (whole entry): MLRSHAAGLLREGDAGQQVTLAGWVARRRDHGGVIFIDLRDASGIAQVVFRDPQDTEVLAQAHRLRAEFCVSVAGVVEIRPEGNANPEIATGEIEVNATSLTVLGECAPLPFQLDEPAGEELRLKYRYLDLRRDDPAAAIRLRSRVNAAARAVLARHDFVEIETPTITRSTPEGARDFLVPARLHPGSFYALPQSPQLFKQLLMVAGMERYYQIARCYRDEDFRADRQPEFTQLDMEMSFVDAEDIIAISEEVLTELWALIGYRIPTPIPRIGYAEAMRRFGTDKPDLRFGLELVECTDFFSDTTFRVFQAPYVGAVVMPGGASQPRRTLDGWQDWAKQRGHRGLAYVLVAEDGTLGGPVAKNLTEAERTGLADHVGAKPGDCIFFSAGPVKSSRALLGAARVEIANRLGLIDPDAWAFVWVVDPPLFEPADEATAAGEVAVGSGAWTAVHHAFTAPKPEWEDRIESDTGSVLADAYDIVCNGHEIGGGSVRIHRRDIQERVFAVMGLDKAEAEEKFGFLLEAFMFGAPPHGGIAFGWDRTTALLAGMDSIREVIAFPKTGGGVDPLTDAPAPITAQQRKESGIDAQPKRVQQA
Kind of experiment: Assay for Asp RNA synthetase-1 from Mycobacterium tuberculosis. Further details: scale not given: direction of the effect not stated beside the values. The experiment is classed as functional. Particulars: 30 µM.
On to `Cc1cc(S(=O)(=O)NCc2cccc(C(=O)N3CCCC3)c2)c(C)s1`, for which the Percent Effect is 2.16%.

`CN(CC(F)(F)F)C(=O)C1CSCN1C(=O)OC(C)(C)C` (stereo not given): the Percent Effect was 2.82%.

As for `CCCS(=O)(=O)N1CCC2(CC1)CN(c1ccccn1)CCO2`, the Percent Effect came out at 2.47%.

`Cc1ccc(S(=O)(=O)N2CCc3nc(C4CCNCC4)ncc3C2)cc1`: the Percent Effect was -1.21%.

Turning to `CCc1ccc(NC(=O)N2C[C@H]3C[C@H](C(=O)NC)[C@@H](C2)O3)cc1`, the Percent Effect came to 3.34%.

Take `O=C(CCc1ccccc1)Nc1ncccc1OC(F)F`: the Percent Effect is -3.26%.

Turning to `Cc1noc(C)c1CN1CCN(CC2CC2)c2ncccc2C1`, the Percent Effect came to 2.1%.

In the case of `CCn1nc(C(C)C)cc1C(=O)NCCCOC`, the Percent Effect was -1.73%.

Turning to `c1nc(CCC2CCCN2)cc(N2CCCOCC2)n1` (stereo not given), the Percent Effect was -5.88%.

As for `Cc1cccc(-c2ccc(C(=O)NCC(C)(C)C(N)=O)c(=O)[nH]2)c1`, the Percent Effect turned out to be 7.72%.

As for `COc1cccc(C(=O)N2CCc3ncnc(C)c3CC2)c1`, the Percent Effect was -1.32%.

`c1ccc(-c2ccc(C3CNCCO3)nc2)cc1` (stereo not given): the Percent Effect came to 7.81%.

As for `CC(NCC1=Cc2cc(Cl)ccc2OC1)c1nnc2n1CCCC2` (stereo not given), the Percent Effect was 1.06%.

Consider `c1ccc(Cn2ccnc2CN2CCOC(Cn3cccn3)C2)cc1` (stereo not given), for which the Percent Effect is -3.22%.

As to `CCN(Cc1ccccc1)C(=O)CN1CCCC(Cn2cncn2)C1` (stereo not given), the Percent Effect amounted to 2.11%.

Turning to `CCNC(=O)CN1CCCN(C(=O)C2CCCc3[nH]ncc32)CC1` (stereo not given), the Percent Effect was -3.09%.

In the case of `COc1cccc(-n2c(C)cc(C(=O)NS(C)(=O)=O)c2C)c1`, the Percent Effect was -1.31%.

For `O=C(c1ccco1)N1CCC2(CC1)C(=O)NCCN2CC1CC1`, the Percent Effect was determined as 10.6%.

Turning to `COCCNC(=O)[C@@H]1CC[C@@H]2[C@@H](CCN2Cc2cnn(C)c2)O1`, the Percent Effect came out at 2.71%.

In the case of `CC(c1ccc(F)c(F)c1)N1CCN(Cc2nccn2C)CC1` (stereo not given), the Percent Effect is -2.85%.

`CC(C)CCN1CC2(CCCN(C(=O)c3cscn3)C2)CCC1=O` (stereo not given): the Percent Effect came to 8.2%.

`CC1CN(C(=O)NCCCn2cncn2)CCO1` (stereo not given): the Percent Effect was -7.24%.

On to `Cc1cnn(CC2CCCCN2CCCS(N)(=O)=O)c1` (stereo not given), for which the Percent Effect was -8.36%.

Turning to `Cc1nc(CN2CCOC(CNc3cccnn3)C2)cs1` (stereo not given), the Percent Effect is -1.08%.

As for `O=C(Cc1noc2ccccc12)N1CCCC1c1noc(C2CC2)n1` (stereo not given), the Percent Effect was -3.11%.

For `Cn1ccc(C(=O)N2CCCC(n3cncn3)C2)cc1=O` (stereo not given), the Percent Effect is -4.15%.

For the compound `Cc1cccc2c1cnn2CCCNC(=O)CCCC(=O)O`, the Percent Effect was 15.5%.

Consider `CCN1CC(C(=O)NC(C)(C)CC(C)(C)C)CC1=O` (stereo not given), for which the Percent Effect worked out at 2.27%.

Consider `CCc1ccc(-n2c(=O)[nH]c3nc(N4CCSCC4)ncc3c2=O)cc1`, for which the Percent Effect worked out at 15.3%.

On to `CCN(CC)C(=O)c1nnn(-c2ccc(C)cc2)c1C1CC1`, for which the Percent Effect is -1.37%.

For the compound `Cc1cc(C)n(CC2CCCN2CC(=O)N(C)Cc2cnn(C)c2)n1` (stereo not given), the Percent Effect was -0.211%.

As to `CN1CCCn2c(nc(CNC(=O)c3ccsc3)cc2=O)C1`, the Percent Effect was 4.62%.

On to `Cn1ccc(C(=O)NCc2ccc(N3CCCC3)nc2)cc1=O`, for which the Percent Effect worked out at 0.0735%.

For the compound `CCOc1ccc(-n2nnc(C(=O)O)c2-c2ccccn2)cc1`, the Percent Effect was 12%.

Regarding `CC(C)c1nccn1-c1cccc(C2CCCN(C3CCCC3)C2)n1` (stereo not given), the Percent Effect worked out at 3.46%.

For the compound `Cc1cc(-c2ccc(C(=O)O)cc2)nc(C2CCCN(C(C)C)C2)n1` (stereo not given), the Percent Effect was -0.0735%.

For `CCOCC(O)CN1CCN(C(=O)c2cnc3n[nH]c(C)c3c2)CC1` (stereo not given), the Percent Effect was 1.04%.

`CC(=O)N1CC[C@H]2OCC[C@@]2(C(=O)NCc2ccco2)C1`: the Percent Effect was found to be 0.379%.

For `Cc1ccc(NC2CCN(C(=O)c3ccc(Cl)o3)CC2)nn1`, the Percent Effect was found to be 1.75%.

Consider `CC(NC(=O)CCc1cccs1)c1nnc2n1CCC2` (stereo not given), for which the Percent Effect is -0.379%.

Another experiment has as its target Shiga toxin 2 (Escherichia coli O157:H7) (UniProt P09385+P09386). Kind of experiment: E. coli 0.157:H7 Shiga Toxin SOP - stx2 screening assay. The class given is functional. Also on record: scale not given: direction of the effect not stated beside the values. The settings on record: 30 µM.
In the case of `Cc1cc(S(=O)(=O)NCc2cccc(C(=O)N3CCCC3)c2)c(C)s1`, the Percent Effect was determined as 5.68%.

Take `CN(CC(F)(F)F)C(=O)C1CSCN1C(=O)OC(C)(C)C` (stereo not given): the Percent Effect is -9.84%.

Turning to `CCCS(=O)(=O)N1CCC2(CC1)CN(c1ccccn1)CCO2`, the Percent Effect was -46.8%.

With `Cc1ccc(S(=O)(=O)N2CCc3nc(C4CCNCC4)ncc3C2)cc1`, the Percent Effect stood at 8.71%.

As to `CCc1ccc(NC(=O)N2C[C@H]3C[C@H](C(=O)NC)[C@@H](C2)O3)cc1`, the Percent Effect was -5.17%.

With `O=C(CCc1ccccc1)Nc1ncccc1OC(F)F`, the Percent Effect was -5.61%.

With `Cc1noc(C)c1CN1CCN(CC2CC2)c2ncccc2C1`, the Percent Effect is 0.649%.

As to `CCn1nc(C(C)C)cc1C(=O)NCCCOC`, the Percent Effect amounted to 3.47%.

Regarding `c1nc(CCC2CCCN2)cc(N2CCCOCC2)n1` (stereo not given), the Percent Effect was -10.1%.

Take `Cc1cccc(-c2ccc(C(=O)NCC(C)(C)C(N)=O)c(=O)[nH]2)c1`: the Percent Effect was -21.6%.

`COc1cccc(C(=O)N2CCc3ncnc(C)c3CC2)c1`: the Percent Effect was -12%.

On to `c1ccc(-c2ccc(C3CNCCO3)nc2)cc1` (stereo not given), for which the Percent Effect was -59.5%.

Regarding `CC(NCC1=Cc2cc(Cl)ccc2OC1)c1nnc2n1CCCC2` (stereo not given), the Percent Effect was -9.58%.

As for `c1ccc(Cn2ccnc2CN2CCOC(Cn3cccn3)C2)cc1` (stereo not given), the Percent Effect amounted to 8.78%.

Consider `CCN(Cc1ccccc1)C(=O)CN1CCCC(Cn2cncn2)C1` (stereo not given), for which the Percent Effect was found to be 3.34%.

In the case of `CCNC(=O)CN1CCCN(C(=O)C2CCCc3[nH]ncc32)CC1` (stereo not given), the Percent Effect is -2%.

With `COc1cccc(-n2c(C)cc(C(=O)NS(C)(=O)=O)c2C)c1`, the Percent Effect was 4.7%.

For `O=C(c1ccco1)N1CCC2(CC1)C(=O)NCCN2CC1CC1`, the Percent Effect is -10.1%.

Take `COCCNC(=O)[C@@H]1CC[C@@H]2[C@@H](CCN2Cc2cnn(C)c2)O1`: the Percent Effect is -20.8%.

As to `CC(c1ccc(F)c(F)c1)N1CCN(Cc2nccn2C)CC1` (stereo not given), the Percent Effect was -13.2%.

`CC(C)CCN1CC2(CCCN(C(=O)c3cscn3)C2)CCC1=O` (stereo not given): the Percent Effect is -13.4%.

As to `CC1CN(C(=O)NCCCn2cncn2)CCO1` (stereo not given), the Percent Effect was determined as 31.5%.

Consider `Cc1cnn(CC2CCCCN2CCCS(N)(=O)=O)c1` (stereo not given), for which the Percent Effect was -56.9%.

On to `Cc1nc(CN2CCOC(CNc3cccnn3)C2)cs1` (stereo not given), for which the Percent Effect was -2.07%.

For `O=C(Cc1noc2ccccc12)N1CCCC1c1noc(C2CC2)n1` (stereo not given), the Percent Effect came out at 8.27%.

Take `Cn1ccc(C(=O)N2CCCC(n3cncn3)C2)cc1=O` (stereo not given): the Percent Effect is -5.76%.

As to `Cc1cccc2c1cnn2CCCNC(=O)CCCC(=O)O`, the Percent Effect is -61.8%.

For the compound `CCN1CC(C(=O)NC(C)(C)CC(C)(C)C)CC1=O` (stereo not given), the Percent Effect was -6.14%.

Turning to `CCc1ccc(-n2c(=O)[nH]c3nc(N4CCSCC4)ncc3c2=O)cc1`, the Percent Effect was -13.5%.

Consider `CCN(CC)C(=O)c1nnn(-c2ccc(C)cc2)c1C1CC1`, for which the Percent Effect is -1.32%.

Consider `Cc1cc(C)n(CC2CCCN2CC(=O)N(C)Cc2cnn(C)c2)n1` (stereo not given), for which the Percent Effect came out at 21.8%.

Turning to `CN1CCCn2c(nc(CNC(=O)c3ccsc3)cc2=O)C1`, the Percent Effect is -9.45%.

For the compound `Cn1ccc(C(=O)NCc2ccc(N3CCCC3)nc2)cc1=O`, the Percent Effect was -33.5%.

Regarding `CCOc1ccc(-n2nnc(C(=O)O)c2-c2ccccn2)cc1`, the Percent Effect was -8.4%.

Turning to `CC(C)c1nccn1-c1cccc(C2CCCN(C3CCCC3)C2)n1` (stereo not given), the Percent Effect was determined as 3.04%.

Regarding `Cc1cc(-c2ccc(C(=O)O)cc2)nc(C2CCCN(C(C)C)C2)n1` (stereo not given), the Percent Effect is -2.97%.

In the case of `CCOCC(O)CN1CCN(C(=O)c2cnc3n[nH]c(C)c3c2)CC1` (stereo not given), the Percent Effect came to 30.1%.

In the case of `CC(=O)N1CC[C@H]2OCC[C@@]2(C(=O)NCc2ccco2)C1`, the Percent Effect is -17.2%.

For the compound `Cc1ccc(NC2CCN(C(=O)c3ccc(Cl)o3)CC2)nn1`, the Percent Effect was 7.55%.

With `CC(NC(=O)CCc1cccs1)c1nnc2n1CCC2` (stereo not given), the Percent Effect stood at 3.4%.

The values are drawn from ChEMBL document CHEMBL3988442, “University of Dundee, Small-Polar-MMV Screening Library” (2021).
